Assay results: ChEMBL document CHEMBL4513149, “CO-ADD screening of MMV (CH) - MMV compounds” (2021)
Results with a measured potency or affinity are listed apart.

How the values were obtained:
Staphylococcus aureus = details: Concentration 20 uM; ASSAY_TEST Inhibition of Bacterial Growth; detection method Absorption (OD600); MEDIA CAMHB; plate type 384well; NBS; CORNING #3640; time 18 hr
Escherichia coli = details: Concentration 20 uM; ASSAY_TEST Inhibition of Bacterial Growth; detection method Absorption (OD600); MEDIA CAMHB; plate type 384well; NBS; CORNING #3640; time 18 hr

SMILES	Inhibition (Staphylococcus aureus) [%]	Inhibition (Escherichia coli) [%]
O=C1[C@@H](Oc2ccccc2)[C@@H](c2ccc(Cl)cc2)N1CCn1cnc2c(NCc3ccccc3)ncnc21	-4.13	1.08
O=C(c1cc2ccccc2o1)N1CCN(Cc2ccc3c(c2)OCO3)CC1	8.69	11.22
c1ccc(-c2[nH]c3ccccc3c2C(c2ccccn2)N2CCCC2)cc1 (stereo not given)	7	3.92
COc1cccc(OC)c1C(=O)Nc1ccc(Cl)c(-c2nc3ccccc3s2)c1	3.55	-2.89
CCc1ccc(C(NCc2nc(N)nc(N(C)C)n2)C(C)C)cc1 (stereo not given)	6.21	7.08
Brc1c(-c2ccc3c(c2)OCO3)nc2ncccn12	14.85	5.08
CCCS(=O)(=O)N1CCC(CO)(Cc2ccccc2C(F)(F)F)CC1	8.25	-1.16
Nc1nccc2ccc(-c3ccc4nccn4c3)cc12	24.43	1.05
Cc1ccc2oc(-c3cc(NC(=O)Cc4ccccc4)ccc3Cl)nc2c1	2.8	6.02
c1coc(CNc2nc(N3CCCCC3)nc3ccccc23)c1	13.52	5.17
Cc1cc(OCC(=O)Nc2ccc(C(C)C)cc2)n(C)c(=O)c1C#N	7.07	14.16
O=C(Nc1nc(-c2ccccn2)cs1)C1CC1c1ccccc1F (stereo not given)	16.77	3.89
CCOc1ccc(-c2nc(CNCCc3ccc(F)cc3)cs2)cc1	30.74	7.75
CNc1cc(C)nc(C2CN(C(=O)c3n[nH]c4ccccc34)CCO2)c1 (stereo not given)	17.74	10.11
Cc1ccc(NC(=O)c2nc[nH]c2C(=O)Nc2nc3ccccc3[nH]2)c(C)c1	23.22	12.12
Clc1cccc(CO[C@H]2CCc3ccccc3[C@@H]2n2ccnn2)c1	-0.96	7.53
Cc1nn(C)cc1C(C)Nc1nncc(-c2ccc(C(F)(F)F)cc2)n1 (stereo not given)	2.57	3.9
Cc1nc(-c2cccc(NCc3ccccc3)c2)[nH]c1C	19.75	6.38
CC1=NN(c2nc3ccccc3s2)C(=O)C1Cc1cccc2ccccc12 (stereo not given)	69.16	0.69
CC(C)C(NC(=O)Cc1cccc2ccccc12)C(=O)Nc1cccc(C#N)c1 (stereo not given)	17.14	6.32
COc1ccc(-c2nnc3ccc(-c4cccc(C(C)C)c4)cn23)cc1OC	5.54	12.18
O=C(CN1CCOCC1)Nc1ccc2ncnc(Nc3ccc(OCc4cccc(F)c4)c(Cl)c3)c2c1	14.97	4.06
COc1ccc(-c2onc(C(F)(F)F)c2-c2ccc(Cl)cc2)c(O)c1	22.97	5.79
COC(=O)c1c(NC(=O)c2c(F)c(F)c(F)c(F)c2F)sc2c1CCCCC2	13.36	6.57
Nc1ncc(-c2cn[nH]c2)cc1-c1nc2cc(Cl)cnc2[nH]1	-0.61	5.12
CS(=O)(=O)N1CCC(Cn2nc(Cc3cccc4ccccc34)c3c(N)ncnc32)CC1	11.53	3.3
CC1CCCN(C(=O)C(C)Nc2cc(Cl)ccc2N2CCOCC2)C1 (stereo not given)	20.88	9.44
O=C(Cn1ccnc1[N+](=O)[O-])NCc1ccccc1 [BENZNIDAZOLE]	21.81	9.92
COCC(C)NC(=O)CSc1ncnc2sc(-c3ccccc3)cc12 (stereo not given)	19.45	9.3
CN(C)CCNC(=O)N1CCCN(c2ncnc3cc(-c4ccccc4)sc23)CC1	13.78	3.44
